Experimental data published in PubChem BioAssay (NCATS).
Records with an inconclusive call do not appear. Active and inactive are the calls of the source. The call rests on the fitted dose curve; in most records, active means well fitted curve in the direction sought with a large enough effect; inconclusive means small, poorly fitted or top-dose-only effect, or another doubt; inactive means no such curve, though single readings can be large; an effect the other way counts as inactive or inconclusive.

How the values were obtained:
[1] = test system: NAD(P)H diaphorase (Clostridium kluyveri); test: Diaphorse counterscreen qHTS: Assay Interference Panel against the NCATS CANVASS Library (AID 1347362)
Method in brief: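 Clostridium kluyveri diaphorase in PBS + 0.01% Tween-20 preincubated 15 min with compounds. Resazurin and NADH then added for 5 min at room temperature in the dark; resorufin fluorescence read (ex 525, em 598).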

[2] = target: Luciferin 4-monooxygenase (Photinus pyralis) (UniProt P08659); test: Firefly luciferase counterscreen qHTS: Assay Interference Panel against the NCATS CANVASS Library (AID 1347363)
Luciferin 4-monooxygenase (Photinus pyralis), sequence (P08659 whole entry, looked up): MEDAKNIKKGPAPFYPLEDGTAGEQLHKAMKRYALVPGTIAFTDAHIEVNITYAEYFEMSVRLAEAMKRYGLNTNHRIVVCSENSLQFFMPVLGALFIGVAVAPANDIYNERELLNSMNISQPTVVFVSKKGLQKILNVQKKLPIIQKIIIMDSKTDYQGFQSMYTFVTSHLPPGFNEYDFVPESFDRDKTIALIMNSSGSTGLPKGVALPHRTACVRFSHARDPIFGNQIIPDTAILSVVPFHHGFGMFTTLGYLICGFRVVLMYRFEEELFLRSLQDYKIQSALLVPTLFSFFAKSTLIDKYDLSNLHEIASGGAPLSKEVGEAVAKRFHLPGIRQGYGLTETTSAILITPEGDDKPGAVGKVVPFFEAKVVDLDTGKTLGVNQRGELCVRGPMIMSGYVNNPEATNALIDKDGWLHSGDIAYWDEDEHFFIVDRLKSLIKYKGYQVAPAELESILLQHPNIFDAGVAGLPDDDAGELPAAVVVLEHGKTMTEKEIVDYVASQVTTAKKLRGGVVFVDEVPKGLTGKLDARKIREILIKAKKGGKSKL
Method in brief: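 Purified P. pyralis luciferase (0.04 ug/mL, 4x reagent) added to Tris-acetate buffer with 0.013 mM D-luciferin, 0.013 mM ATP and 13.3 mM Mg-acetate; compounds preincubated 15 min, then luminescence read after 5 min, RT.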

[3] = KB-8-5-11 Cancer Cell Toxicity qHTS against the NCATS CANVASS Library (AID 1347364); settings: KB-8-5-11 MDR cells viability, CellTiter-Glo, 72 h; at 15.4 µM (top of the series); further: nearly all actives have a fitted effect of over 75% in size
Method in brief: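 Viability read as CellTiter-Glo luminescence after 72 h at 37 °C, 5% CO2. 11-point compound series on 500 KB-8-5-11 cells/well in DMEM/10% FBS. Follow-up plating included 1 uM tariquidar in the medium.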

[4] = SDT Cancer Cell Toxicity qHTS against the NCATS CANVASS Library (AID 1347365);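 further: SDT canine glioma cells 500 per well in 1536 well plates; nearly all actives have a fitted effect of over 60% in size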
Method in brief: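 Cytotoxicity taken from CellTiterGlo ATP luminescence after 72 hr at 37C, 5% CO2. Canine glioma line SDT, 500 cells/well, treated at 11 concentrations; bortezomib dose series as control.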

[5] = KB-3-1 Cancer Cell Toxicity qHTS against the NCATS CANVASS Library (AID 1347366); settings: KB-3-1 viability, CellTiter-Glo luminescence, 72 h; at 15.4 µM (top of the series); further: nearly all actives have a fitted effect of over 75% in size
Method in brief: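 Cytotoxicity toward KB-3-1 cells (500/well, DMEM + 10% FBS) was scored by CellTiter-Glo luminescence following 72 hr exposure at 37C, with bortezomib titrated as control.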

[6] = qHTS for ATAD5 Agonist screened against the NCATS CANVASS Library (AID 1347367);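 further: luciferase reporter driven by ATAD5 which rises upon DNA damage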
Method in brief: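 Genotoxicity was scored as increased ATAD5-luciferase luminescence in HEK293T after 16hr of exposure, with cell viability measured by fluorescence beforehand in the same well.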

[7] = G06 Cancer Cell Toxicity qHTS against the NCATS CANVASS Library (AID 1347368); further: nearly all actives have a fitted effect of over 60% in size
Method in brief: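 Viability measured by CellTiterGlo ATP luminescence after 72 hr at 37C, 5% CO2. Canine G06 glioma cells plated at 500/well. Compounds tested as 11-point qHTS titrations.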

[8] = MCF7 Cancer Cell Toxicity qHTS against the NCATS CANVASS Library (AID 1347369); settings: MCF7 viability, ATP luminescence (CellTiter-Glo), 72 h; at 15.3 µM (top of the series)
Method in brief: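 This 72 hr qHTS scored MCF7 viability by CellTiterGlo luminescence, with 500 cells/well; bortezomib titration ran as control.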

[9] = qHTS for ATAD5 Antagonist screened against the NCATS CANVASS Library (AID 1347370);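 further: HEK293T cells carrying an ATAD5 luciferase reporter co-treated with 10 µM 5-fluorouridine; nearly all actives have a fitted effect of over 65% in size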
Method in brief: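 Compounds (11-point) co-dosed with 10 µM 5-FUrd for 16 h at 37 °C onto HEK293T-ATAD5 luciferase reporter cells. Viability measured by CellTiter-Fluor fluorescence, then ATAD5 reporter signal by luminescence.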

[10] = J3T Cancer Cell Toxicity qHTS against the NCATS CANVASS Library (AID 1347371);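 further: J3T is a canine glioma cancer cell line seeded at 500 cells per well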
Method in brief: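 Cytotoxicity read as CellTiterGlo ATP luminescence after 72 h incubation (37C, 5% CO2) of J3T canine glioma cells (500/well) with an 11-point compound series.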

[11] = target: Nuclear receptor subfamily 1 group I member 3 (Homo sapiens) (UniProt Q14994); test: qHTS for Constitutive Androstane Receptor (CAR) Antagonist screened against the NCATS CANVASS Library (AID 1347372);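 further: cells stimulated with 50 nM CITCO agonist so inhibition reflects antagonism; luciferase from CYP2B6 promoter reporter driven by hCAR in HepG2 cells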
Nuclear receptor subfamily 1 group I member 3 (Homo sapiens), sequence (Q14994 whole entry, looked up): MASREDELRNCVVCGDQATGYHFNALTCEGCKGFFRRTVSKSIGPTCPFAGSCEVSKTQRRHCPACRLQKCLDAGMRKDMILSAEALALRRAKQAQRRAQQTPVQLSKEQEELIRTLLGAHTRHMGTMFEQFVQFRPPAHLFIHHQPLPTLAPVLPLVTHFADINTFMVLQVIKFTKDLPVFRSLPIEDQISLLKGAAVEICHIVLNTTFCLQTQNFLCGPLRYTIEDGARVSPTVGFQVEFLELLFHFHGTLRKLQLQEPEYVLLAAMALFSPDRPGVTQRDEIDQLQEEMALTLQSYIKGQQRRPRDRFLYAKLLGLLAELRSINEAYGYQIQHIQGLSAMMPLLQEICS
Method in brief: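 Luminescence readout (ONE-Glo, 30 min RT) of CYP2B6-2.2kb reporter in HepG2-hCAR cells after 24hr, 37C treatment with compound against 50 nM CITCO; CellTiter-Fluor viability read beforehand.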

[12] = target: Nuclear receptor subfamily 1 group I member 3 (Homo sapiens) (UniProt Q14994); test: qHTS for Constitutive Androstane Receptor (CAR) Agonist screened against the NCATS CANVASS Library (AID 1347373);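 further: every well also contained 1.5 µM PK11195 alongside the test compound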
Method in brief: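 Agonist mode with 1.5uM PK11195 present: compounds for 24hr on HepG2-hCAR-CYP2B6 cells. CellTiter-Fluor fluorescence (ex 405, em 540 nm) gives viability; ONE-Glo luminescence reports CAR activation.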

[13] = qHTS for Hypoxia signaling pathway (HIF-1) antagonists against the NCATS CANVASS Library (AID 1347374);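 further: HRE-bla ME-180 cells stimulated with cobalt chloride to stabilize HIF-1alpha; nearly all actives have a fitted effect of over 60% in size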
Method in brief: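 Antagonism scored as loss of CoCl2-driven (60 uM stock added) HRE beta-lactamase signal, read by CCF4 FRET at 460/530 nm. Compounds were tested in an 11-point series on ME-180 reporter cells for 17 hrs at 37C, with parallel CellTiter-Glo cytotoxicity.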

[14] = qHTS for Hypoxia signaling pathway (HIF-1) agonists against the NCATS CANVASS Library (AID 1347375)
Method in brief: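 Beta-lactamase reporter under HRE control in ME-180 cells; compounds (11-point qHTS series) added after 5 hrs plating, then 17 hrs at 37C. FRET substrate read after 2 hr; same-well CellTiter-Glo luminescence gave viability and normalization.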

[15] = 10-beta competent E. coli microbial cell viability qHTS against the NCATS CANVASS Library (AID 1347376)
Method in brief: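 Read-out: BacTiter-Glo ATP luminescence, taken 20 min after reagent addition. Beforehand, 10-beta competent E. coli at 0.2 OD had been incubated overnight at 37C with compounds at 11 concentrations.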

[16] = DH5-alpha competent E. coli microbial cell viability qHTS against the NCATS CANVASS Library (AID 1347377)
Method in brief: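 Bacterial viability as ATP-dependent luminescence (BacTiter-Glo), read after overnight 37 °C exposure of DH5-alpha competent E. coli to compounds in 11-point titration.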

[17] = qHTS for H2AX Agonists against the NCATS CANVASS Library (AID 1347378);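 further: phospho-H2AX S139 level in CHO-K1 lysates by TR-FRET emission ratio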
Method in brief: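 Signal is the 665/620 nm emission ratio from europium cryptate and d2 antibody pair, rising with S139-phosphorylated H2AX. CHO-K1 cells saw test agents for 3 hr at 37C; detection ran 24 hr at room temperature.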

[18] = qHTS for Inflammasome Signaling Inhibitors: IL-1-beta AlphaLISA screen against the NCATS CANVASS Library (AID 1347379);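 further: human THP-1 cells primed with LPS then triggered with ATP; secreted IL-1B measured as AlphaLISA emission at 615 nm; lower signal means less IL-1B release which is the wanted effect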
Method in brief: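 Secreted IL-1B from human THP-1 cells quantified by AlphaLISA 16 hr after compound addition (final up to 57.5 uM). A 1 hr compound pretreatment preceded inflammasome activation with 250 ng/mL LPS plus 1.25 mM ATP (final).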

[19] = Inflammasome Signaling qHTS Counterscreen: IL-1-beta AlphaLISA counterscreen against the NCATS CANVASS Library (AID 1347381);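 further: cell-free check with purified IL-1β in medium and no THP-1 cells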
Method in brief: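 Purified IL-1-beta (4 pg/well) + compound, 11-pt conc. series; acceptor beads 6 ug/mL + biotin-Ab 0.6 nM final, 1 h RT; SA-donor 24 ug/ml final, 30 min dark RT; read ex 680/em 615.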

[20] = Cytotoxicity qHTS for assessment of Hepg2 cells membrane integrity screened against the NCATS CANVASS Library (AID 1347387)
Method in brief: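 Membrane damage quantified as fluorescent LDH-release signal (ex 560, em 590 nm) in HepG2 cells treated 5 hr at 37C. qHTS format, 11 concentrations spanning 0.59 nM - 46 uM final, cells plated at 2000 per well the night before.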

Measured: outcome

C[C@@H]1O[C@@H](OC[C@H]2O[C@@H](Oc3c(-c4ccc(O)c(O)c4)oc4cc(O)cc(O)c4c3=O)[C@H](O)[C@@H](O)[C@@H]2O)[C@H](O)[C@H](O)[C@H]1O
inactive: all assays above
